Measurements: the supplement of paper PMC13380429
Values without a mark were called inactive.

Test system: Vero E6 infected with SARS-CoV-2
Assay: inhibition of SARS-CoV-2 cytopathic effect; higher = more antiviral protection, active = above 15
Details: 48 h

SMILES	inhibition of SARS-CoV-2 cytopathic effect (1 nM) [%]	inhibition of SARS-CoV-2 cytopathic effect (8.33 nM) [%]	inhibition of SARS-CoV-2 cytopathic effect (100 nM) [%]	inhibition of SARS-CoV-2 cytopathic effect (833.33 nM) [%]	inhibition of SARS-CoV-2 cytopathic effect (10000 nM)
CON(C)C(=O)[C@H](O)[C@H](Cc1ccccc1)NC(=O)c1cc2cc(Cl)ccc2[nH]1	-0.47	0.53	1.7	1.24	4.39%
CCCN(CCC)C(=O)C(CCC(=O)O)NC(=O)c1ccccc1 (stereo not given) [proglumide]	2.27	-2.46	-0.81	2.34	-1.09%
CN1CCCCC1CCN1c2ccccc2Sc2ccc([S+](C)[O-])cc21 (stereo not given) [mesoridazine]	-0.86	-1.76	-0.98	-3.35	-3.76%
Nc1ccc(/N=N/c2ccccc2)c(N)n1 [phenazopyridine]	1.34	0.46	0.72	1.24	0.27%
Cc1sc(C)c(C(=O)NC2(c3ccc(C(=O)O)cc3)CC2)c1Cc1ccc(C(F)(F)F)cc1	-1.32	-0.56	-0.49	-1.38	1.12%
CCC(=O)[C@@]1(C)[C@H](C)C[C@H]2[C@@H]3CCC4=CC(=O)C=C[C@]4(C)[C@H]3[C@@H](O)C[C@@]21C [rimexolone]	-1.78	-0.66	-2.92	0.22	-2.54%
Cc1ccnc(NC(=O)C(C)c2cccc(C(=O)c3ccccc3)c2)c1 (stereo not given) [piketoprofen]	0.01	0.74	2.28	-1.34	3.81%
CCOC(=O)[C@@H](C)Oc1ccc(Oc2nc3ccc(Cl)cc3o2)cc1 [fenoxaprop-p-ethyl]	0.1	-0.32	-2.57	2.13	-0.66%
CCCCn1c(-c2ccccc2)nc(-c2ccccc2)c1CN(Cc1ccc2c(c1)OCO2)Cc1ccc2c(c1)OCO2	0	1.63	-0.2	0.71	5.96%
CCN(CC)CCCC(C)Nc1nc(C)cc(Nc2ccc3nc(C)cc(N)c3c2)n1 (stereo not given)	-1.23	-0.04	1.43	-0.56	0.17%
CC(=O)Nc1ccc(C(=O)NC(C)(C)C)cc1	-4.86	-3.67	-1.32	-3.41	-0.2%
CN(C[C@@H]1COCCO1)S(=O)(=O)Nc1ccc2ccc3ncc(-c4cnn(C)c4)cc3c(=O)c2c1	-0.78	1.08	-0.46	-1.97	-4.16%
C=CCN1CCc2cc(O)c(O)cc2[C@H](c2ccccc2)C1	1.44	0.58	0.35	0.44	-2.9%
CCN(c1ccccc1)c1cc(=NC)n(C)c(C)n1	-6.18	-5.43	-5.42	-2.51	-0.53%
COc1ccnc2[nH]cc(C(=O)C(=O)N3CCN(C(=O)c4ccccc4)C[C@H]3C)c12	1.91	-1.88	-0.3	0.28	1.74%
COC(=O)C1=C(C)NC(C)=C(C(=O)NCCCN2CCC(c3ccccc3)(c3ccccc3)CC2)C1c1ccc([N+](=O)[O-])cc1 (stereo not given)	1.77	1.95	0.45	0.78	48.8% (active)
O=[N+]([O-])c1ccc2nc(COCc3nc4ccc([N+](=O)[O-])cc4[nH]3)[nH]c2c1	-1.36	-1.65	-4.45	0.4	-0.17%
O=C(O)[C@@H]1C[C@@H](C2CCCCC2)CN1C(=O)CP(=O)(O)CCCCc1ccccc1 [fosinoprilat]	-0.23	-5.78	-5.83	0.83	6.8%
